VACV mCherry inh: vaccinia inhibition (mCherry reporter); AID 720579; 310,000 compounds, 0.63% hits; Potency, µM (highest dose often 36.5 µM), hits mostly inhibitors; Vaccinia virus mCherry reporter infection, fluorescence; calls by dose curve; tested in A549 cells; also: nearly all actives have a fitted effect of over 35% in size
Pf growth 48h: inhibits P. falciparum growth in the first generation, 48 h | 310,000 compounds, 5.9% hits | P. falciparum luciferase growth in erythrocytes, 48 h | Potency, µM (series often up to 28.7 µM), most hits filed as inhibitors
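Erythrocytes infected with P. falciparum carrying an integrated firefly luciferase reporter (2% hematocrit, 0.1% parasitemia final) were exposed to compounds in RPMI 1640 with 0.5% Albumax at 37 C, 5% CO2. Growth inhibition was scored as reduced luminescence.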
Pf growth 96h: inhibits malaria parasite growth, 96 h; P. falciparum luciferase reporter growth, 96 h; Potency, µM (highest dose often 28.7 µM), actives largely listed as inhibitors; 320,000 compounds, 6.9% hits
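Two parasite generations (96 h, 37 C, 5% CO2) of compound exposure in infected erythrocytes (0.05% parasitemia, 2% hematocrit). Luciferase-reporter P. falciparum; decreased luminescence indicates inhibited growth, aimed at apicoplast-acting delayed death.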
VACV Venus inh: vaccinia inhibition (Venus reporter); Potency, µM (titrated, usually from 36.5 µM), actives largely listed as inhibitors; 330,000 compounds, 0.46% hits; AID 720580; Vaccinia virus Venus reporter expression, fluorescence; calls by dose curve; tested in A549 cells; also: nearly all actives have a fitted effect of over 30% in size
HCV inh: HCV inhibition | Huh7.5.1 HCVcc-Cre infection, luciferase reporter, 44 h | Potency, µM (titrated, usually from 41.8 µM), actives largely listed as inhibitors | 340,000 compounds, 3.4% hits
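Infectious HCV cell culture screen: compound-treated cells (1,000/well, pre-plated 4 h) are infected with HCVcc-Cre at roughly 0.5 moi and grown 44 h. Infection is quantified by luciferase signal after 15 min substrate incubation at room temperature.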
NS1 function inh: influenza NS1 inhibition; 270,000 compounds, 0.4% hits; Potency, µM (doses to about 46.1 µM); calls by dose curve; also: actives are rising curves; nearly all actives have a fitted effect of over 50% in size
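S. cerevisiae expressing influenza A NS1, grown in glucose, washed, then diluted 1:100 into pH 6.0 -URA galactose medium with 23 nl compound. Growth recovery read as OD600; NS1-free strain serves as control.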
Of the large screens only hits and unclear results are named; the others gave an inactive call; ! = a repeat was not active. Compounds with a hit are over-represented: about 11% of the library has one in this group of screens. Unless noted, calls follow the shape of the dose curve; as a rule, active = well fitted inhibition curve with a large enough effect; inconclusive = small, poorly fitted or top-dose-only effect, or another doubt; inactive = no such curve, though single readings can be large or run the other way.

COC(=O)C1=C(C)N(Cc2ccccc2)C(=NCc2cc(OC)c(OC)c(OC)c2)N[C@H]1c1cccc(F)c1	Pf growth 48h 10µM, Pf growth 96h 10µM
COc1ccc(C2c3c(oc4c(C)cc(C)cc4c3=O)C(=O)N2Cc2cccnc2)cc1OC (stereo not given)	Pf growth 96h 9.28µM (no result: VACV mCherry inh, VACV Venus inh)
CSc1nc2nccc(-c3ccc(Oc4ccccc4)cc3)n2n1	Pf growth 48h inconclusive, VACV Venus inh inconclusive, HCV inh 11.2µM (no result: VACV mCherry inh, Pf growth 96h)
CCC1(c2ccccc2)NC(=O)N(CC(=O)NC2(C#N)CCCCC2)C1=O (stereo not given)	none (no result: NS1 function inh)
CCN1CCCC1CNC(=O)c1cc([N+](=O)[O-])c(N(C)C)cc1OC (stereo not given)	Pf growth 96h 4.1µM (no result: VACV mCherry inh, VACV Venus inh)
c1ccc(Oc2ccc(-c3ccnc4nc(N5CCN(c6ccccc6)CC5)nn34)cc2)cc1	Pf growth 48h inconclusive, Pf growth 96h inconclusive, HCV inh inconclusive (no result: VACV mCherry inh, VACV Venus inh)
CCCS(=O)(=O)n1nc(-c2ccc(C)cc2)cc1N	Pf growth 96h 4.65µM (no result: Pf growth 48h)
CC(=O)N1C2=CCCC3CCCCC23c2ccccc21 (stereo not given)	none (no result: Pf growth 48h, Pf growth 96h, NS1 function inh)
O=C(Cc1cccc(Cl)c1)Nc1ccc(Br)cc1	none
COc1ccc(C2C(C(=O)Nc3cc(OC)c(OC)c(OC)c3)c3ccccc3C(=O)N2C)cc1 (stereo not given)	Pf growth 48h 2.08µM, VACV Venus inh inconclusive (no result: NS1 function inh)
CCC(C(=O)NCc1ccco1)N(C(=O)CNS(=O)(=O)c1ccc(C)cc1)c1ccccc1F (stereo not given)	Pf growth 48h inconclusive
O=C(c1ccco1)N1CCN(CC(=O)N2c3ccccc3CCc3ccccc32)CC1	Pf growth 48h inconclusive, Pf growth 96h 10µM (no result: VACV mCherry inh, VACV Venus inh)
Cc1ccc(CN2CC(=O)N3[C@H]4c5cc(Cl)ccc5OC[C@@H]4[C@H](c4ccccc4)[C@]3(C)C2=O)cc1	Pf growth 48h 6.57µM, Pf growth 96h 8.28µM, HCV inh inconclusive (no result: NS1 function inh)
CCCCn1c(NS(=O)(=O)c2ccccc2)c(C(=O)OCC)c2nc3ccccc3nc21	Pf growth 48h 1.65µM, Pf growth 96h inconclusive, HCV inh inconclusive
COc1ccc(C(=S)N2CCN(S(=O)(=O)c3ccccc3)CC2)cc1	Pf growth 96h inconclusive (no result: VACV mCherry inh, VACV Venus inh)
COc1ccc(CCn2c(N3CCN(C)CC3)nc3c2c(=O)[nH]c(=O)n3C)cc1	none (no result: VACV mCherry inh, Pf growth 48h)
CC(C)CNC(=O)C1(C)CCCN1Cc1ccc(OC(F)(F)F)cc1 (stereo not given)	none (no result: Pf growth 48h, Pf growth 96h, HCV inh, NS1 function inh)
CCC(CO)Oc1cc(NCc2ccccc2Cl)c2ncn(C(C)C)c2c1 (stereo not given)	Pf growth 48h 3.3µM, Pf growth 96h inconclusive, HCV inh 2.2µM (no result: NS1 function inh)
COc1ccc(/C=C/C(=O)Nc2ccc(C(N)=O)cc2)cc1OC	none
COc1cccc(N2C(N)=NC(N)=NC2(C)C)c1	Pf growth 48h 0.131µM, VACV Venus inh inconclusive (no result: VACV mCherry inh)
CN(C)C(=O)c1ccc(-c2nnc(NCc3ccccc3)c3ccccc23)cc1	Pf growth 48h 13µM, Pf growth 96h 2.9µM
CN(Cc1ccccc1)c1ccc2nnc(-c3ccccc3)n2n1	Pf growth 48h 4.1µM, Pf growth 96h inconclusive
CC(C)OC(=O)CSc1nnc(-c2ccccn2)n1-c1ccccc1	Pf growth 96h inconclusive (no result: VACV mCherry inh)
COC(=O)/C(C#N)=C/c1c(N2CCN(c3ccccc3)CC2)nc2c(C)cccn2c1=O	Pf growth 48h 9.28µM, Pf growth 96h inconclusive, HCV inh inconclusive (no result: VACV mCherry inh, VACV Venus inh)
COc1ccc(S(=O)(=O)NCCC(=O)NC(C)c2ccccc2)cc1 (stereo not given)	Pf growth 96h 7.4µM (no result: VACV mCherry inh, VACV Venus inh)
CCCCCn1c(N2CCN(c3cccc(Cl)c3)CC2)nc2c1c(=O)[nH]c(=O)n2C	Pf growth 96h 5.86µM (no result: Pf growth 48h)
CC(C)c1ccc(N2C(=O)CSC23C(=O)N(Cc2cccc(F)c2)c2ccccc23)cc1 (stereo not given)	VACV mCherry inh inconclusive (no result: Pf growth 48h, Pf growth 96h, HCV inh, NS1 function inh)
CCC1=NN(C(=O)c2ccccc2O)C(O)(c2ccccc2)C1 (stereo not given)	Pf growth 96h inconclusive, HCV inh inconclusive (no result: VACV mCherry inh, VACV Venus inh)
O=C(CSc1ccccc1)NCCc1ccc(F)cc1	Pf growth 96h 3.3µM (no result: VACV mCherry inh, VACV Venus inh)
CCOc1ccc(C(=O)N2CCC(C(=O)c3ccc4c(c3)OCCO4)CC2)cc1	HCV inh 10µM, NS1 function inh inconclusive (no result: VACV mCherry inh, VACV Venus inh)
Cc1cccc(CSc2nn3c(=O)c(C)nnc3s2)c1	Pf growth 48h 10µM, Pf growth 96h inconclusive

Screening data: PubChem, National Center for Advancing Translational Sciences (NCATS)
